Measured values as given in PubChem BioAssay (NCATS).
Inconclusive results are not listed. Entries that show only a call come without a potency. Activity calls are given as the source filed them. Calls come from the whole dose curve; as a rule, active = well fitted curve in the direction sought with a large enough effect; inconclusive = small, poorly fitted or top-dose-only effect, or another doubt; inactive = no such curve, though single readings can be large; an effect the other way counts as inactive or inconclusive.

How the values were obtained:
[1] = qHTS of pediatric cancer cell lines to identify multiple opportunities for drug repurposing: Primary screen for A673 cells (AID 1347092); note: nearly all actives have a fitted effect of over 45% in size; note: potency is the fitted concentration of half-maximal effect
In short: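 Luminescence from CellTiter-Glo, taken after 15 min at room temperature, served as the proxy for metabolically active cells following 48 h treatment. Both potency and efficacy were taken from curves fitted to the titration data.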

[2] = qHTS of pediatric cancer cell lines to identify multiple opportunities for drug repurposing: Primary screen for SK-N-MC cells (AID 1347093); note: potency is the fitted concentration of half-maximal effect
In short: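 Metabolically active cells were quantified by ATP-dependent luminescence (CellTiter-Glo, 15 min at room temperature) following 48 h treatment. Cells had been plated at 500-1,000 per well and settled for 5 h beforehand.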

[3] = qHTS of pediatric cancer cell lines to identify multiple opportunities for drug repurposing: Primary screen for NB-EBc1 cells (AID 1347095); note: potency is the fitted concentration of half-maximal effect
In short: (§1)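 ATP-based luminescence (CellTiter-Glo) quantifies viability after a 48-hour exposure. Compounds are dosed across 8 or 11 final concentrations; DMSO and 2.3 µM bortezomib serve as controls.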

[4] = qHTS of pediatric cancer cell lines to identify multiple opportunities for drug repurposing: Primary screen for U-2 OS cells (AID 1347096); note: nearly all actives have a fitted effect of over 50% in size
In short: (§2)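 Cells (500-1,000/well) in growth media were settled 5 h at 37 degrees C, then given compounds for 48 h. Viability was read as CellTiter-Glo luminescence. Primary runs used MIPE at 11 points (0.78 nM-46 µM) and NPC at 8 points (0.59 nM-46 µM); follow-ups used 11 points.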

[5] = qHTS of pediatric cancer cell lines to identify multiple opportunities for drug repurposing: Primary screen for SK-N-SH cells (AID 1347098); note: nearly all actives have a fitted effect of over 65% in size; note: potency is the fitted concentration of half-maximal effect
In short: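 Cells (500-1,000/well) rested 5 h, then received compounds for 48 h; metabolically active cells were measured by CellTiter-Glo luminescence. Final concentrations spanned up to 46 µM (MIPE, 11-point) or 0.59 nM-46 µM (NPC, 8-point) in primary screens, 11-point in follow-ups.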

[6] = qHTS of pediatric cancer cell lines to identify multiple opportunities for drug repurposing: Primary screen for NB1643 cells (AID 1347099); note: nearly all actives have a fitted effect of over 50% in size; note: potency is the fitted concentration of half-maximal effect
In short: as §1

[7] = qHTS of pediatric cancer cell lines to identify multiple opportunities for drug repurposing: Primary screen for LAN-5 cells (AID 1347100); note: potency is the fitted concentration of half-maximal effect
In short: as §2

[8] = qHTS of pediatric cancer cell lines to identify multiple opportunities for drug repurposing: Primary screen for Saos-2 cells (AID 1347097); note: nearly all actives have a fitted effect of over 40% in size; note: potency is the fitted concentration of half-maximal effect
In short: as §1

[9] = qHTS of pediatric cancer cell lines to identify multiple opportunities for drug repurposing: Primary screen for BT-37 cells (AID 1347094); note: potency is the fitted concentration of half-maximal effect
In short: as §1

Structure (SMILES) | Potency [1] | Potency [2] | Potency [3] | Potency [4] | Potency [5] | Potency [6] | Potency [7] | Potency [8] | Potency [9]
COC(=O)[C@@H]1[C@H]2C[C@H]3c4[nH]c5ccccc5c4CCN3C[C@@H]2CC[C@@H]1O | inactive | inactive | inactive | inactive | inactive | inactive | inactive | – | –
O=C(O)CCC1CCC(c2cc(F)ccc2F)(S(=O)(=O)c2ccc(Cl)cc2)CC1 (stereo not drawn) | 1.48 µM (active) | 0.0662 µM (active) | inactive | – | inactive | 2.35 µM (active) | 2.35 µM (active) | – | –
CC1(C)CCC2=C(O1)c1ccccc1C(=O)C2=O | 23.5 µM (active) | 23.5 µM (active) | 18.7 µM (active) | inactive | – | 23.5 µM (active) | – | 18.7 µM (active) | –
CCOc1ccc(Nc2nc(-c3c(C)nc4ccccn34)cs2)cc1 | 0.003 µM (active) | 0.0047 µM (active) | – | inactive | inactive | inactive | 0.001 µM (active) | inactive | –
CC(=O)OC1C(C)OC(Oc2c(-c3ccc(O)cc3)oc3cc(O)cc(O)c3c2=O)C(O)C1OC(C)=O (stereo not drawn) | 11.8 µM (active) | – | – | inactive | inactive | – | – | 18.7 µM (active) | 27.3 µM (active)
CCCCCCCCCCCC1=C(O)C(=O)C=C(O)C1=O | – | 0.0935 µM (active) | 0.469 µM (active) | inactive | – | – | 0.0166 µM (active) | 0.0372 µM (active) | 0.0243 µM (active)
O=C1NC(=O)C(=Cc2cccc(C(F)(F)F)c2)S1 | – | – | – | inactive | inactive | – | inactive | inactive | inactive
NC(=O)c1cnc(-c2ccc(C3(N)CCC3)cc2)c(-c2ccccc2)c1 | – | 1.48 µM (active) | inactive | inactive | – | – | – | – | inactive
c1ccc2c(-c3cnn4cc(-c5ccc(N6CCNCC6)cc5)cnc34)ccnc2c1 | – | – | – | inactive | – | – | – | – | –
CC(=O)N(C)C1(c2ccccc2)CCN(CCC[C@]2(c3ccc(Cl)c(Cl)c3)CCCN(C(=O)c3ccccc3)C2)CC1 | – | 20.9 µM (active) | – | – | – | 23.5 µM (active) | 23.5 µM (active) | 33.2 µM (active) | 30.6 µM (active)
CON=C(C(=O)N[C@@H]1C(=O)N2C(C(=O)OCOC(=O)C(C)(C)C)=C(C=Cc3scnc3C)CS[C@H]12)c1csc(N)n1 | – | 18.7 µM (active) | inactive | inactive | inactive | – | inactive | inactive | inactive
C=C1C(=O)OC2C=C(C)CCC=C(C)CCC12 (stereo not drawn) | – | – | – | inactive | inactive | 23.5 µM (active) | 23.5 µM (active) | 33.2 µM (active) | inactive
O=C(O)c1ccc(-c2c[nH]c3ncc(-c4ccccc4)cc23)cc1C1CCCC1 | – | 0.166 µM (active) | inactive | inactive | – | – | – | inactive | inactive
COc1ccc(C2CC(c3ccccc3)=NN2c2ccc(S(N)(=O)=O)cc2)cc1 (stereo not drawn) | – | 18.7 µM (active) | – | inactive | inactive | – | – | 16.6 µM (active) | 12.2 µM (active)
CCn1c(C(=O)N(C2CC2)C2CC2)cc2c3c(ncn3C)c(Nc3cc(C)n(C)n3)nc21 | – | – | inactive | inactive | – | – | – | – | inactive
COc1cccc([C@@H](C)NCCCc2ccccc2Cl)c1 | – | 11.8 µM (active) | – | inactive | – | 20.9 µM (active) | inactive | inactive | inactive
O=C(Nc1ccccc1Br)N[C@@H]1CCN(c2ccc(C(F)(F)F)cn2)C1 | – | – | – | inactive | – | – | – | 18.7 µM (active) | –
O=C1Nc2ccc(Cl)cc2C(C#CC2CC2)(C(F)(F)F)O1 (stereo not drawn) | – | 13.2 µM (active) | inactive | – | – | 23.5 µM (active) | – | 20.9 µM (active) | –
CO[C@H]1C[C@@H]2CC[C@@H](C)[C@@](O)(O2)C(=O)C(=O)N2CCCC[C@@H]2C(=O)O[C@H]([C@H](C)C[C@@H]2CC[C@H](OP(C)(C)=O)[C@H](OC)C2)CC(=O)[C@H](C)C=C(C)[C@@H](O)[C@@H](OC)C(=O)[C@H](C)C[C@H](C)C=CC=CC=C1C | inactive | – | – | inactive | inactive | inactive | – | – | –
O=C1NC(=O)C(=Cc2ccc3c(c2)OC(F)(F)O3)S1 | – | 3.32 µM (active) | – | – | 12.1 µM (active) | – | – | – | –
CCOC(=O)C1=C(N)Oc2ccc(Br)cc2C1C(C#N)C(=O)OCC (stereo not drawn) | – | – | 6.62 µM (active) | inactive | 24.1 µM (active) | 10.5 µM (active) | 16.6 µM (active) | – | inactive
CCc1ccc(C=C2SC(=S)NC2=O)cc1 | – | inactive | – | – | inactive | 23.5 µM (active) | inactive | – | inactive
O=C(O)c1c(Cl)c(Cl)c(Cl)c(Cl)c1-c1c2cc(I)c(=O)c(I)c-2oc2c(I)c(O)c(I)cc12 | – | – | – | – | 24.1 µM (active) | – | – | – | –
